Screening results deposited in PubChem by National Center for Advancing Translational Sciences (NCATS).
LmPK inh = qHTS Assay for Inhibitors of Leishmania Mexicana Pyruvate Kinase (LmPK) | purified LmPK, Kinase-Glo ATP luminescence, 1 h | Potency, µM (highest dose often 57.5 µM), for the others: top-dose activity change, negative = inhibition, most hits filed as inhibitors | actives 0.37% (n = 290,000) | AID 1721, 2009; note: potency is the fitted concentration of half-maximal effect; % is set by controls: 0 for no effect and ±100 for the full control effect
Target sequence (Q27686 whole entry, looked up): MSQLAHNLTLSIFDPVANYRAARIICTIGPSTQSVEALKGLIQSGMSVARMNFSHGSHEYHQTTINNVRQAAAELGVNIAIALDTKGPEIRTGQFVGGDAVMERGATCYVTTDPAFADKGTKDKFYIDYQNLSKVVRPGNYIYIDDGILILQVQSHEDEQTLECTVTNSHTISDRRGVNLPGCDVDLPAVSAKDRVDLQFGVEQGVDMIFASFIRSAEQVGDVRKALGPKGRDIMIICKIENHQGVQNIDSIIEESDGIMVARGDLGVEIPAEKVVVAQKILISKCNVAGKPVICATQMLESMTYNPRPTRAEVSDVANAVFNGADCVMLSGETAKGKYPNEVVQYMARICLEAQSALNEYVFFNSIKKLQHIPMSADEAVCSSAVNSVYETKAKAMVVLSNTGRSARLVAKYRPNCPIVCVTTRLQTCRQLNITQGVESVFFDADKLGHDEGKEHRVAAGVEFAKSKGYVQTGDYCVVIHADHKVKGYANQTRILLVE
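Pyruvate kinase activity monitored as ATP production (luciferase luminescence). Conditions: 0.1 nM enzyme, 0.5 mM PEP, 0.1 mM ADP, 1 h, RT; normalized against uninhibited and no-enzyme wells.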
Shiga toxin inh = A qHTS for Small Molecule Inhibitors of Shiga Toxin; Vero cells, Shiga toxin protein synthesis inhibition reporter; inhibition, % at 38.7 µM; actives 9.2% (n = 290,000); AID 2315, 2010; in the data active = inhibition mostly above about 28%, no sharp cut-off; inactive = mostly below about 43%; note: 0% is about no effect
Giardia FBPA inh = qHTS Assay for Inhibitors of Fructose-1,6-bisphosphate Aldolase from Giardia Lamblia; A8B2U2; purified Giardia FBPA; Potency, µM (top dose mostly 59.6 µM), inactives show top-dose activity, negative = inhibition, actives largely listed as inhibitors; actives 0.71% (n = 290,000); note: potency is the fitted concentration of half-maximal effect; % is set by controls: 0 for no effect and ±100 for the full control effect; nearly all actives have a fitted effect of over 55% in size
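Giardia FBPA (40 nM reagent) was preincubated 10 min at RT with compound (up to 57.5 uM final), then substrate plus GAPDH/TPI/NAD/arsenate coupling system with diaphorase/resazurin was added; resorufin fluorescence (525/598 nm) was read after 20 min.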
Sm TGR inh = qHTS Assay for the Inhibitors of Schistosoma Mansoni Peroxiredoxins | Schistosoma mansoni thioredoxin glutathione reductase (TGR), Q962Y6 | purified TGR, DTNB reduction, TNB absorbance 405 nm | Potency, µM (titrated, usually from 114 µM), for inactives: at the highest dose activity change, negative = inhibition, usual class: inhibitors | actives 3% (n = 360,000); note: potency is the fitted concentration of half-maximal effect; % is set by controls: 0 for no effect and ±100 for the full control effect; nearly all actives have a fitted effect of over 60% in size
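First, TGR (20 nM dispensed) and NADPH were mixed with compound. Second, a 15 min room-temperature incubation followed. Third, further NADPH and then DTNB were added to start the reaction. Finally, TNB absorbance was monitored kinetically.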
CHX counter = Cycloheximide Counterscreen for Small Molecule Inhibitors of Shiga Toxin | cell reporter, cycloheximide protein synthesis inhibition counterscreen | actives 12% (n = 300,000) | max response, %; in the data active = max response mostly above about 13%, no sharp cut-off; inactive = mostly below about 14%; note: read at 38.3 µM for the half of the compounds with a filed dose; 0% is about no effect
TbPYK inhibitor = qHTS of Trypanosoma Brucei Inhibitors. TbPYK enzyme, Kinase-Glo Plus ATP luminescence, 45 min. actives 0.12% (n = 410,000). Potency, µM (top dose mostly 76.8 µM), for inactives: top-dose activity, negative = inhibition, actives largely listed as inhibitors; note: potency is the fitted concentration of half-maximal effect; % is set by controls: 0 for no effect and ±100 for the full control effect; nearly all actives have a fitted effect of over 50% in size
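ADP (130 uM final) triggers the TbPYK reaction after compound addition; incubation is 45 min at room temperature. Kinase-Glo Plus is then added and luminescence imaged. Normalized data are fitted to concentration-effect curves.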
Active calls of the source: *; ? = inconclusive; . = no result shown; [ ] = dose if it differs, or a comment. The sample as a whole holds a higher share of hits than the screen did. Unless noted, calls come from the whole dose curve; as a rule, active = well fitted curve in the direction sought with a large enough effect; inconclusive = small, poorly fitted or top-dose-only effect, or another doubt; inactive = no such curve, though single readings can be large; an effect the other way counts as inactive or inconclusive.

SMILES	LmPK inh	Shiga toxin inh	Giardia FBPA inh	Sm TGR inh	CHX counter	TbPYK inhibitor
CC(C)Cn1c(-c2nn(C)cc2Cl)n[nH]c1=S	13µM*	-15	.	3%	-1	?
Cc1ccc(-c2nsc3c(N4CCC(C(N)=O)CC4)ncnc23)cc1	5%	52*	7%	3%	33*	-5%
COC(=O)c1c(-c2ccc(Cl)cc2)noc1N1CCN(c2cccc(OC)c2)CC1	.	.	.	-4%	.	3%
FC(F)Oc1ccc(NC(=S)NC23CC4CC(CC(C4)C2)C3)cc1	-5%	59*	16%	4%	25*	3%
Cc1cc(Br)c(NC(=O)CN2CC=C(c3ccccc3)CC2)c(Br)c1	7%	34	-4%	4%	15	4%
O=C(Nc1ccc(Cl)cc1)c1cccs1	-4%	82*	-10%	2%	60*	-2%
O=C(CCc1nc2ccccc2[nH]1)NCc1ccc2c(c1)OCO2	-2%	-2	-8%	-12%	-1	-2%
O=c1oc2ccc3ccccc3c2cc1-c1nnc(-c2ccccc2)o1	0%	19	1%	4%	42*	0%
N/C(Cc1ccc(Cl)cc1Cl)=N\OC(=O)Cc1ccc(Cl)cc1	1%	14	-1%	-17%	-2	4%
O=C1OC(c2ccc(F)cc2)=C/C1=C\c1ccc([N+](=O)[O-])o1	21%	20	-11%	4µM*	13	.
N#CCC(=O)Nc1ccc(C(=O)OCC(=O)c2ccc3c(c2)NC(=O)CO3)cc1	.	.	.	-23%	.	3%
CC(C)C[C@H](NC(=O)CNC(=O)[C@H](C)NC(=O)[C@H](CC(C)C)NC(=O)[C@H](CCCNC(=N)N)NC(=O)[C@H](Cc1cnc[nH]1)NC(=O)[C@@H](NC(=O)[C@@H](NC(=O)[C@@H]1CSSC[C@H](NC(=O)[C@@H](N)CO)C(=O)N[C@@H](CC(N)=O)C(=O)N[C@@H]([C@@H](C)O)C(=O)N[C@@H](C)C(=O)N[C@@H]([C@@H](C)O)C(=O)N1)C(C)C)[C@@H](C)O)C(=O)N[C@@H](CC(C)C)C(=O)N[C@@H](CO)C(=O)N[C@@H](CCCNC(=N)N)C(=O)N[C@@H](CO)C(=O)NCC(=O)NCC(=O)N[C@H](C(=O)N[C@H](C(=O)N[C@@H](CCCCN)C(=O)N[C@@H](CC(=O)O)C(=O)N[C@@H](CC(N)=O)C(=O)N[C@@H](Cc1ccccc1)C(=O)N[C@H](C(=O)N1CCC[C@H]1C(=O)N[C@H](C(=O)N[C@@H](CC(N)=O)C(=O)N[C@H](C(=O)NCC(=O)N[C@@H](CO)C(=O)N[C@@H](CCCCN)C(=O)N[C@@H](C)C(=O)N[C@@H](Cc1ccccc1)C(N)=O)C(C)C)[C@@H](C)O)C(C)C)C(C)C)C(C)C	.	-8	-3%	.	-5	.
CS(=O)(=O)N(CC(=O)NC1CCCC1)c1ccc(Oc2ccccc2)cc1	-1%	32	-4%	-10%	2	-5%
CCNc1nnc(CSc2nc3ccccc3s2)s1	-2%	60*	1%	5%	37*	3%
Cc1cccc(/C(N)=N/OC(=O)Cc2ccccc2)c1	-8%	81*	3%	-24%	41*	0%
Cc1ccn2cc(CCNC(=O)C3CC=CCC3C(=O)O)nc2c1 (stereo not drawn)	-2%	77*	-1%	7%	20*	5%
CC1(C)CC(=O)C=C(Nc2ccccc2N)C1	-3%	-7	12%	-4%	-3	-2%
Cc1ccc(NC(=O)CSc2ncn[nH]2)cc1C	.	.	.	0%	.	-3%
Cc1ccc(NC(=O)CSc2nncn3c2cc2sccc23)cc1F	.	.	.	-3%	.	-1%
CN(CCO)CCC(=O)NC1(C)CS(=O)(=O)CC1S(=O)(=O)O (stereo not drawn)	-4%	1	3%	-6%	-4	1%
O=C1NC(=O)N(Cc2ccccc2)C(=O)/C1=C/c1cnc(-c2ccccc2)nc1	19%	32	0%	10µM*	11	-2%
CCN1CCN(CCCNC(=O)C2CCCN(c3nc4c(C)cc(C)cc4s3)C2)CC1 (stereo not drawn)	-1%	42*	1%	-13%	13*	-2%
Fc1ccc(-c2c[nH]c(=S)n2Cc2ccccc2)cc1	3.5µM*	-3	-3%	-3%	-3	?
c1ccc(-c2cn3c(n2)CCC3)cc1	5%	5	2%	-20%	7	2%
N#C/C(=C\c1c(N2CCCCCC2)nc2ccccn2c1=O)C(N)=O	5%	4	1%	3%	-2	6%
SMILES	LmPK inh	Shiga toxin inh	Giardia FBPA inh	Sm TGR inh	CHX counter	TbPYK inhibitor
C/C(CC(=O)Nc1ccc(F)cc1F)=N\NC(=O)C(=O)N1CCCCC1	6%	65*	-2%	-13%	40*	.
CSc1ccc(/C=N/NC(=O)c2ccc(C)c(C)c2)cc1	6%	52*	-8%	-2%	44*	-6%
COc1ccccc1OCC(=O)Nc1nc2c(s1)CCCC2	-2%	78*	.	-7%	49*	7%
Cn1nnc(NC(=S)NC(=O)c2cc3ccccc3o2)n1	5%	-1	?	25µM*	11*	-7%
CN(C)c1ccc(NC(=O)C2C3C=CC(C3)C2C(=O)O)cc1 (stereo not drawn)	3%	66*	-4%	?	20*	-17%
CCOC(=O)c1c(C)[nH]c(N=Nc2cc(C(=O)O)cc(C(=O)O)c2)c1C	13%	-5	-1%	-13%	-3	-12%
N#Cc1ccccc1CCN1C(=O)c2ccccc2C1=O	-1%	.	-11%	6%	41*	-6%
CC(C)COC[C@H](CN(Cc1ccccc1)c1ccccc1)N1CCCC1	.	.	-1%[21.7 µM]	.	.	.
Cc1ccnc(NC(=O)COc2ccc(Cl)cc2)n1	0%	41	4%	10%	25*	5%
COc1ccc(C(=O)Nc2ccc(Cl)cn2)cc1Cl	-3%	79*	-22%	-26%	50*	9%
CC(C)(C)C(=O)Nc1ccc(C(=O)Nc2cc(NC(=O)c3ccc(NC(=O)C(C)(C)C)cc3)cc(C(=O)O)c2)cc1	0%	10	-9%	-14%	19*	-5%
COc1cccc(CNC(=O)CNC(=O)c2cccs2)c1	-7%	-6	3%	-1%	1	10%
COc1ccc(-c2nc3nc(C)cc(N4CCN(c5cccc(C(F)(F)F)c5)CC4)n3n2)cc1	.	.	.	-6%	.	1%
COc1cccc(OCCNc2ccc([N+](=O)[O-])cn2)c1	.	.	.	-8%	.	1%
CS(=O)(=O)NCc1nnc(SCc2ccc(C(F)(F)F)cc2)o1	-1%	-5	2%	-7%	-10	-5%
O=C(/C=C/c1ccccc1)c1ccc2c(c1)OCO2	?	59*	-3%	?	37*	2%
Cn1c(NC(=S)Nc2ccccc2)nc2ccccc21	-6%	65*	-2%	-19%	47*	-21%
CCCSCCCNC(=O)C1CCN(C(=O)c2cnn(-c3ccccc3)c2-n2cccc2)CC1	.	.	.	-7%	.	1%
CCC(C)c1ccc(NC(=O)c2c([N+](=O)[O-])cnn2CC)cc1 (stereo not drawn)	-5%	44	2%	0%	20*	1%
CN1N=C(C(=O)Nc2ccc3c(c2)CCC3)CCC1=O	-12%	76*	5%	-1%	28*	-1%
O=C(Nc1ccc(Br)cc1)c1cc(S(=O)(=O)N2CCc3ccccc32)ccc1F	.	.	.	-1%	.	11%
CCC(=O)N1CCN(c2nc(-c3ccc(Cl)cc3)cs2)CC1	1%	63*	-9%	-3%	35*	-12%
S=c1nc(COc2ccccc2)[nH]c2ccccc12	-4%	116*	16%	-21%	58*	-19%
